Consider 40 compounds from PubChem BioAssay (EPA / NIEHS).

Calls of active or inactive are those of the source. How the source made its calls: active means hit-call score of the fitted dose curve at least 0.9, where 1 is the maximum; inactive means score below 0.9.

This test is described as follows: ATG_TCF_b_cat_CIS: Attagene CIS-FACTORIAL HepG2 Assay for human T-Cell-Factor with beta-catenin (TCF/b-cat) (AID 2282965). The conditions noted are these: HepG2 TCF/beta-catenin cis-reporter transcription, actives raise or lower the signal. Here is the method:
ATG_CIS is a cell-based, multiplexed-readout assay that uses HepG2, a human liver cell line, with measurements taken at 24 hours after chemical dosing in a 24-well plate.ATG_TCF_b_cat_CIS is one of 52 assay component(s) measured or calculated from the ATG_CIS assay. It is designed to make measurements of mRNA induction, a form of inducible reporter, as detected with fluorescence intensity signals by Reverse transcription polymerase chain reaction (RT-PCR) and Capillary electrophoresis technology.Data from the assay component ATG_TCF_b_cat_CIS was analyzed into 1 assay endpoint. This assay endpoint, ATG_TCF_b_cat_CIS, was analyzed with bidirectional fitting relative to DMSO as the negative control and baseline of activity. Using a type of inducible reporter, measures of mRNA for gain or loss-of-signal activity can be used to understand the reporter gene at the transcription factor-level as they relate to the gene TCF7 and TCF7L2 and LEF1 and TCF7L1. Furthermore, this assay endpoint can be referred to as a primary readout, because this assay has produced multiple assay endpoints where this one serves a reporter gene function. To generalize the intended target to other relatable targets, this assay endpoint is annotated to the dna binding intended target family, where the subfamily is HMG box protein.
Human liver HepG2 cells are transiently transfected with multiple reporter transcription units (MRTUs) in 6-well plates using FuGene 6 reagent (Roche; 3 ml FuGene/1 mg DNA). The MRTU constructs are regulated by a cis-regulating element (promoter). […] A major difference between the CIS and TRANS system is that in CIS activities of endogenous TFs are measured, whereas the TRANS assay evaluates changes in activities of exogenous, chimeric NR-Gal4 proteins. […] At the end of 24 hour incubation, total RNA was isolated using TriZol reagent (Invitrogen). The isolated RNA is then reverse-transcribed using oligo(dT) primer and Mo-MLV reverse transcriptase (Invitrogen) with DNAse I (Ambion) treatment for 30 min. The one-tenth of the produced cDNA was amplified by PCR using Taq DNA polymerase (Invitrogen) and two reporter sequence-specific primers. The PCR products were fluorescently labeled by primer extension with 6-arboxyfluorescein (6-FAM) 5'-labeled reporter sequence-specific primer (2 min at 95 C, 20 s at 68 C and 10 min at 72 C) and these products were digested with 5U of HpaI (New England Biolabs) for 2h at 37 C. The fragments were purified using Qiaquick PCR columns (Qiagen), analyzed on an ABI 3130xL genetic analyzer (Applied Biosystems) with peak positions identified by using a set of X-rhodamine (ROX)-labeled MapMarker1000 molecular weight standards (BioVentures). The raw capillary electrophoresis data was processed using Attagraph software (Attagene).
For `FC(F)(F)C(F)(F)C(F)(F)CC1CO1` (stereo not given), the compound was called inactive.

Take `N#Cc1ccccc1O`: the result was inactive.

For `CCCC(=O)OCC(COC(=O)CCC)OC(=O)CCC`, the AC50 is 64 µM (active).

On to `CCOC(=O)CCC(C)=O`, for which the compound was classed as inactive.

Regarding `O=C(O)C(F)(F)OC(F)(F)C(F)(F)OC(F)(F)C(F)(F)OC(F)(F)F`, the outcome was inactive.

In the case of `O=C1C=CC(=O)N1c1ccc(Cc2ccc(N3C(=O)C=CC3=O)cc2)cc1`, the compound was classed as inactive.

Turning to `CO[Si](C)(CCC(F)(F)C(F)(F)C(F)(F)C(F)(F)C(F)(F)C(F)(F)F)OC`, the result was inactive.

Turning to `CCn1c2ccccc2c2ccccc21`, the compound was called inactive.

In the case of `CC(C)(C)c1cc(Cc2cc(C(C)(C)C)c(O)c(C(C)(C)C)c2)cc(C(C)(C)C)c1O`, the compound was called inactive.

On to `NS(=O)(=O)C(F)(F)C(F)(F)C(F)(F)C(F)(F)C(F)(F)C(F)(F)F`, for which the outcome was inactive.

`Oc1ccc2c(c1)CCC2`: the call was inactive.

As for `FC(F)(F)C(F)(F)C(F)(F)C(F)(F)C(F)(F)C(F)(F)C(F)(F)CCI`, the compound was classed as inactive.

Turning to `O=S(=O)(O)CCC(F)(F)C(F)(F)C(F)(F)C(F)(F)F`, the compound was called inactive.

With `CCOCOCC`, the result was inactive.

For `CCOCN(C(=O)CS(=O)(=O)O)c1c(C)cccc1CC`, the compound was classed as inactive.

`OCCCCC(F)(F)C(F)(F)C(F)(F)C(F)(F)F`: the call was inactive.

On to `OCCCc1cccnc1`, for which the result was inactive.

In the case of `CC(C)Nc1ccc(NC(C)C)c2c1C(=O)c1ccccc1C2=O`, the outcome was inactive.

With `F[Si-2](F)(F)(F)(F)F`, the outcome was inactive.

In the case of `Cc1cccc(C)n1`, the result was inactive.

As for `CC1CCCCC1`, the outcome was inactive.

`O=C(Cl)C(F)(F)C(F)(F)C(F)(F)C(F)(F)C(F)(F)C(F)(F)F`: the compound was classed as inactive.

Take `Cc1ccc(O)cn1`: the compound was called inactive.

For the compound `CCOC(OCC)OCC`, the call was inactive.

On to `O=C(Cl)C(F)(F)C(F)(F)C(F)(F)C(F)(F)C(F)(F)C(F)(F)C(F)(F)F`, for which the outcome was inactive.

Consider `O=C(O)C(F)(F)C(F)(F)C(F)(F)C(=O)O`, for which the compound was classed as inactive.

`COC(F)(C(F)F)C(F)(F)F` (stereo not given): the compound was called inactive.

In the case of `CCOC(C=C(C)CCC=C(C)C)OCC`, the compound was called inactive.

On to `OCC1CCCO1` (stereo not given), for which the result was inactive.

On to `C=CC(=O)OCCC(F)(F)C(F)(F)C(F)(F)C(F)(F)F`, for which the compound was classed as inactive.

For the compound `O=c1[nH]cccc1O`, the outcome was inactive.

`Cc1cc(=O)[nH]c(C(C)C)n1`: the compound was classed as inactive.

`COC(=O)c1ccc(C=O)cc1`: the call was inactive.

For the compound `CCN(CCO)S(=O)(=O)C(F)(F)C(F)(F)C(F)(F)C(F)(F)C(F)(F)C(F)(F)C(F)(F)C(F)(F)F`, the call was inactive.

Turning to `CCCCCCCCCc1ccc(OCCO)cc1`, the half-maximal activity concentration (AC50) is 21.5 µM (active).

Consider `Oc1ccc(C2(c3ccc(O)c(C4CCCCC4)c3)CCCCC2)cc1C1CCCCC1`, for which the half-maximal activity concentration (AC50) is 33.4 µM (active).

In the case of `CCN(CC)c1ccc(C=O)c(O)c1`, the outcome was inactive.

Take `C=CC(=O)OCC(F)(F)C(F)(F)C(F)(F)C(F)(F)C(F)(F)C(F)(F)C(F)(F)C(F)F`: the AC50 is 89.1 µM (active).

`C[Si](Cl)(Cl)CCC(F)(F)C(F)(F)C(F)(F)C(F)(F)C(F)(F)C(F)(F)F`: the compound was called inactive.

Consider `CCCCCCCCCCCCCC[P+](CCCC)(CCCC)CCCC`, for which the compound was called inactive.
